Measured values taken from PubChem BioAssay (NCI).
Where “and” joins values, the source holds several entries; their conditions need not be identical. Identical values can stand only once. Compounds without any hit were thinned out: in the full panel of roughly 83,000, 20% have a hit.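 Testing used 96-well plates and a 48-hour single-concentration exposure. Example: -40 means 40% of the starting cells died.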 Values without a mark were called inactive. Calls of active or inactive are those of the source. How the source made its calls: active means growth percent below 10; inactive means the rest.

What was measured:
Assay in all cases: NCI-60 one-dose screen, 48 h (100 = growth as untreated, 0 = no growth, -100 = all killed)
Details in all cases: 10 µM unless noted
[1] = test system: HCT-15 colon
[2] = test system: HT29 colon
[3] = test system: SNB-75 CNS
[4] = test system: SNB-19 CNS
[5] = test system: U251 CNS
[6] = test system: PC-3 prostate
[7] = test system: SK-MEL-5 melanoma
[8] = test system: UACC-62 melanoma
[9] = test system: LOX IMVI melanoma
[10] = test system: SK-MEL-28 melanoma

Compound	growth [1]	growth [2]	growth [3]	growth [4]	growth [5]	growth [6]	growth [7]	growth [8]	growth [9]	growth [10]
CC1(C)C2CCC1(CS(=O)(=O)O)C(=O)C2 (centres undefined)	91.7% and 104%	98.2% and 108%	95% and 82.9%	101% and 109%	90.8% and 101%	94.6% and 94.5%	105% and 115%	88.3% and 93.2%	77.1% and 100%	109% and 126%
C[C@]12CC[C@H]3[C@@H](C[C@@H]4SC(Nc5cccc(F)c5)=N[C@@]45CC(=O)CC[C@]35C)[C@@H]1CCC2=O	6.88% (active)	-3.32% (active)	18.7%	62.8%	15.7%	19.1%	32.1%	37.5%	6.22% (active)	39.4%
CSc1cc(/C=C(\C)[C@@H]2C[C@@H]3O[C@]3(C)CCC[C@H](C)[C@H](O)[C@@H](C)C(=O)C(C)(C)[C@@H](O)CC(=O)O2)n(CCNC(=O)OC(C)(C)C)n1	37.1%	28.2%	43.9%	70.4%	67.2%	39%	38.4%	43.8%	51.1%	79%
O=[N+]([O-])c1cc(Cl)c(Cl)cc1Cl	104% and 108%	124% and 111%	93.8% and 121%	101% and 131%	93.4% and 102%	96.1% and 102%	123% and 105%	91.4% and 115%	96.5% and 98.4%	115% and 124%
CC(=O)OC1CC2(O)C(CCC3(C)C(c4ccc(=O)oc4)CCC32O)C2(C)CCC(OC3OC(CO)C(O)C(O)C3O)C=C12 (centres undefined)	-85.2% (active)	-55% (active)	-61.4% (active)	-94% (active)	-92.1% (active)	-55.2% (active)	-91.9% (active)	-65.6% (active)	-85.4% (active)	-31.7% (active)
C[C@]12C[C@H](c3ccoc3)OC(=O)[C@H]1CC[C@@]1(C)[C@@H]2[C@H]2C=C[C@]1(O)C(=O)O2	101%	82.3%	78.3%	102%	97.8%	74.8%	106%	92.5%	106%	109%
Oc1ccccc1C=NCCN=Cc1ccccc1O.[Fe]	101%	72.4%	77.2%	87.1%	26.4%	79.2%	66.5%	58.4%	-80.2% (active)	117%
COc1ccc2c(c1)c(-c1nc(-c3cn(C)c4ncccc34)cs1)cn2CCCCN1CCOCC1	-42.1% (active)	-87.8% (active)	43.6%	35.1%	-55.3% (active)	31.3%	14.5%	3.59% (active)	-78.8% (active)	-93.5% (active)
O=P1(N(CCCl)CCCl)NCCCO1 (centres undefined)	106%	102%	102%	102%	96.8%	106%	103%	94.4%	104%	114%
COc1cc2c(cc1OC)-c1c3c(cc4c1[C@@H](C2)N(C)CC4)OCO3	29%	29%	57.9%	48.4%	39.3%	39.8%	57.9%	45.2%	26.2%	
C=C[Se]CC(=O)/C=C/c1ccccc1	96.3%	80.7%	49.4%	31.3%	26.4%	29.1%	92.2%	92.4%	93.9%	96.1%
O=c1c2ccccc2nc(-c2ccccc2Cl)n1-c1nnc(C(F)(F)F)s1	21.1%	30.3%	53.9%	33.2%	16.6%	20%	9.47% (active)	10.3%	31.3%	30.2%
